# Experimental data reported in ChEMBL document CHEMBL3988442, “University of Dundee, Small-Polar-MMV Screening Library” (2021).
# Target: T1, Aspartate--tRNA(Asp/Asn) ligase (Mycobacterium tuberculosis (strain ATCC 25618 / H37Rv)) (UniProt P9WFW3); further: in the data most compounds retested in dose-response had high values
# T1 sequence (whole entry): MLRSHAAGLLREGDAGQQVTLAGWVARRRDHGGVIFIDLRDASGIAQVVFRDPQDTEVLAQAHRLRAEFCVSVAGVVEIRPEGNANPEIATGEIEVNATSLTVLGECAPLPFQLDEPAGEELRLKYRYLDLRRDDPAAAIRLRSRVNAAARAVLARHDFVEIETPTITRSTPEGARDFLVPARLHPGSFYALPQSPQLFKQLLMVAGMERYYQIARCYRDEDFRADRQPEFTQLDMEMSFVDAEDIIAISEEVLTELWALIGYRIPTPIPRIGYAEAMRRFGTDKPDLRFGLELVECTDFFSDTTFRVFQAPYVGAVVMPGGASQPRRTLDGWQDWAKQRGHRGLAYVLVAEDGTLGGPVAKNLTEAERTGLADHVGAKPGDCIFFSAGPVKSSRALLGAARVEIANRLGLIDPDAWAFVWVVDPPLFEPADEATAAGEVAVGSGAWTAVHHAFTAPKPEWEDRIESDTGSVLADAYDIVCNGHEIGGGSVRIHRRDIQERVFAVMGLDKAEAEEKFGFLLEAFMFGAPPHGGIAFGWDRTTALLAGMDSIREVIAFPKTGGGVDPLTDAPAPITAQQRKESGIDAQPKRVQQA
# Assay: Assay for Asp RNA synthetase-1 from Mycobacterium tuberculosis
# Format: functional
# Set-up: scale not given: direction of the effect not stated beside the values
# Conditions: 30 µM
row,Structure (SMILES),Percent Effect
1,Cc1cccc(CN2CCc3c(nc(N4CCCCC4C)[nH]c3=O)C2)n1 (stereo not given),-1.15%
2,NCC1CN(c2nc(-c3ccccc3)nc3c2CCNCC3)CCO1 (stereo not given),-0.798%
3,O=C1CCC2(CCN(Cc3cc(F)cc(F)c3)CC2)CN1CCO,-0.529%
4,CC(Cn1cncn1)NCc1nncn1C1CCCCC1 (stereo not given),-4.88%
5,Cc1cn2nc(N3CCCC3Cn3nc(C)cc3C)sc2n1 (stereo not given),-7.52%
6,Cc1ccc(-c2nnc(CNCCn3cc(C)cn3)o2)cc1,2.15%
7,Cc1cc(-c2cnc(NC3CCCC3)nc2-c2ccoc2C)on1,3.94%
8,O=C(NC1CC1)[C@H]1CC[C@@H]2[C@@H](CCN2c2ncc(F)cn2)O1,-4.13%
9,O=C(Nc1cnn(CCN2CCOCC2)c1)c1cc(F)ccc1F,0.211%
10,CCCNC(=O)NCc1cccnc1OC,-6.48%
11,O=C(C1CCCC1)N1CCN(Cc2nc(-c3ccco3)no2)CC1,-3%
12,O=C(NCC1CC1)[C@H]1C[C@H]2OCC[C@H]2N(CCc2ccccc2)C1,3.44%
13,N#Cc1ccc(CN2CCN(C(=O)C3CCC3)[C@@H]3CS(=O)(=O)C[C@@H]32)cc1,-2.41%
14,CN(CCO)C[C@@H]1CN(C(=O)c2c(F)cccc2Cl)C[C@@H]1CO,2.26%
15,CC[C@@]1(O)CCN(C(=O)c2ccc(-c3cccc(F)c3)cc2)C[C@H]1O,3.54%
16,CNC(=O)CC1CCN(Cc2nc(-c3ccc(SC)cc3)oc2C)CC1,-1.17%
17,O=C(Nc1cccc2c1CCCC2)C1CCCN1c1nccs1 (stereo not given),2.28%
18,CCc1nc(CN2CCN(C(=O)C3CCCCC3)CC2)cs1,-0.656%
19,Cn1ccnc1CN1CCCCC1Cn1cccn1 (stereo not given),2.66%
20,CCS(=O)(=O)N1CC[C@]2(C[C@@H](OCC3CC3)CO2)C1,-1.4%

row,Structure (SMILES),Percent Effect
1,CC1(C)OCC(CNC(=O)c2cnn(-c3cc(Cl)ccc3Cl)c2N)O1 (stereo not given),-2.66%
2,COCCN1CCc2cc(C(=O)N(C)C)c(NCC3CC3)nc2CC1,0.183%
3,Cn1cnnc1C1CCCN(C(=O)c2ccc3c(c2)OCCCO3)C1 (stereo not given),0%
4,Cc1ccc(N2CCCN(C(=O)c3c(C)oc(C)c3C)CC2)nn1,1.16%
5,CCc1cnc2c(c1NCc1ccncc1)c(=O)n(C)c(=O)n2C,-0.949%
6,CNc1cc(C)nc(C2CN(Cc3cc[nH]n3)CCO2)c1 (stereo not given),-0.432%
7,CC(NC(N)=O)C(=O)N(C)CCCc1cc(-c2ccccc2)no1 (stereo not given),3.41%
8,Cn1cc(C(=O)N2CC[C@@H]3[C@@H]2CCN3Cc2cccc(F)c2)cn1,-0.0764%
9,CCc1ncncc1C(=O)N1CCN(Cc2ccco2)CC1,3.68%
10,CC(C)N(C)C(=O)C1=NOC2(CCN(C(=O)c3ccccn3)C2)C1 (stereo not given),2.07%
11,O=C(c1ccncc1F)N1CCc2ncnc(-c3ccncc3)c2CC1,3.59%
12,Cc1cc(NC(=O)CCc2ccsc2)n(C)n1,1.87%
13,Cc1c[nH]nc1C1CCCCN1C(=O)Cn1cc(Cl)cn1 (stereo not given),4.25%
14,Cc1nc2cc(O)nn2c(C)c1CCC(=O)N(C)Cc1cscn1,8.09%
15,Cc1cc(-c2cnc(N3CCNC(=O)C3)nc2-c2ccc(C)o2)on1,-1.93%
16,COC(=O)c1sccc1S(=O)(=O)N1CCC(Oc2cccnn2)CC1,-2.42%
17,Cc1ncc(-c2ccnc(N3CCCCCC3)n2)c(-c2cccnc2)n1,7.25%
18,CCOCCCC(=O)NCc1cn2cc(Br)ccc2n1,0.599%
19,NC(=O)C1(Cc2ccccc2-c2ccccc2)CCCN(CC2CC2)C1 (stereo not given),2.13%
20,O=C(c1cscn1)N1CCC2(CCN(Cc3nccs3)C2)CC1,1.85%

# Target: Shiga toxin 2 (Escherichia coli O157:H7) (UniProt P09385+P09386)
# Assay: E. coli 0.157:H7 Shiga Toxin SOP - stx2 screening assay
# Format: functional
# Set-up: scale not given: direction of the effect not stated beside the values
# Conditions: 30 µM
row,Structure (SMILES),Percent Effect
1,Cc1cccc(CN2CCc3c(nc(N4CCCCC4C)[nH]c3=O)C2)n1 (stereo not given),21.7%
2,NCC1CN(c2nc(-c3ccccc3)nc3c2CCNCC3)CCO1 (stereo not given),-22.2%
3,O=C1CCC2(CCN(Cc3cc(F)cc(F)c3)CC2)CN1CCO,6.69%
4,CC(Cn1cncn1)NCc1nncn1C1CCCCC1 (stereo not given),2.43%
5,Cc1cn2nc(N3CCCC3Cn3nc(C)cc3C)sc2n1 (stereo not given),-1.2%
6,Cc1ccc(-c2nnc(CNCCn3cc(C)cn3)o2)cc1,-42%
7,Cc1cc(-c2cnc(NC3CCCC3)nc2-c2ccoc2C)on1,-25.8%
8,O=C(NC1CC1)[C@H]1CC[C@@H]2[C@@H](CCN2c2ncc(F)cn2)O1,-23%
9,O=C(Nc1cnn(CCN2CCOCC2)c1)c1cc(F)ccc1F,21.3%
10,CCCNC(=O)NCc1cccnc1OC,-26.6%
11,O=C(C1CCCC1)N1CCN(Cc2nc(-c3ccco3)no2)CC1,-10.1%
12,O=C(NCC1CC1)[C@H]1C[C@H]2OCC[C@H]2N(CCc2ccccc2)C1,2.56%
13,N#Cc1ccc(CN2CCN(C(=O)C3CCC3)[C@@H]3CS(=O)(=O)C[C@@H]32)cc1,-34.5%
14,CN(CCO)C[C@@H]1CN(C(=O)c2c(F)cccc2Cl)C[C@@H]1CO,-49%
15,CC[C@@]1(O)CCN(C(=O)c2ccc(-c3cccc(F)c3)cc2)C[C@H]1O,5.77%
16,CNC(=O)CC1CCN(Cc2nc(-c3ccc(SC)cc3)oc2C)CC1,-3.87%
17,O=C(Nc1cccc2c1CCCC2)C1CCCN1c1nccs1 (stereo not given),-43.4%
18,CCc1nc(CN2CCN(C(=O)C3CCCCC3)CC2)cs1,1.6%
19,Cn1ccnc1CN1CCCCC1Cn1cccn1 (stereo not given),11.2%
20,CCS(=O)(=O)N1CC[C@]2(C[C@@H](OCC3CC3)CO2)C1,11%

row,Structure (SMILES),Percent Effect
1,CC1(C)OCC(CNC(=O)c2cnn(-c3cc(Cl)ccc3Cl)c2N)O1 (stereo not given),17.5%
2,COCCN1CCc2cc(C(=O)N(C)C)c(NCC3CC3)nc2CC1,0.232%
3,Cn1cnnc1C1CCCN(C(=O)c2ccc3c(c2)OCCCO3)C1 (stereo not given),1.29%
4,Cc1ccc(N2CCCN(C(=O)c3c(C)oc(C)c3C)CC2)nn1,-1.2%
5,CCc1cnc2c(c1NCc1ccncc1)c(=O)n(C)c(=O)n2C,-7.71%
6,CNc1cc(C)nc(C2CN(Cc3cc[nH]n3)CCO2)c1 (stereo not given),13.3%
7,CC(NC(N)=O)C(=O)N(C)CCCc1cc(-c2ccccc2)no1 (stereo not given),22.8%
8,Cn1cc(C(=O)N2CC[C@@H]3[C@@H]2CCN3Cc2cccc(F)c2)cn1,0.579%
9,CCc1ncncc1C(=O)N1CCN(Cc2ccco2)CC1,8.73%
10,CC(C)N(C)C(=O)C1=NOC2(CCN(C(=O)c3ccccn3)C2)C1 (stereo not given),3%
11,O=C(c1ccncc1F)N1CCc2ncnc(-c3ccncc3)c2CC1,-0.901%
12,Cc1cc(NC(=O)CCc2ccsc2)n(C)n1,-17.7%
13,Cc1c[nH]nc1C1CCCCN1C(=O)Cn1cc(Cl)cn1 (stereo not given),10.4%
14,Cc1nc2cc(O)nn2c(C)c1CCC(=O)N(C)Cc1cscn1,4.66%
15,Cc1cc(-c2cnc(N3CCNC(=O)C3)nc2-c2ccc(C)o2)on1,-18.2%
16,COC(=O)c1sccc1S(=O)(=O)N1CCC(Oc2cccnn2)CC1,-7.45%
17,Cc1ncc(-c2ccnc(N3CCCCCC3)n2)c(-c2cccnc2)n1,-25.4%
18,CCOCCCC(=O)NCc1cn2cc(Br)ccc2n1,-66%
19,NC(=O)C1(Cc2ccccc2-c2ccccc2)CCCN(CC2CC2)C1 (stereo not given),-5.72%
20,O=C(c1cscn1)N1CCC2(CCN(Cc3nccs3)C2)CC1,-5.87%
